Compounds with a hit are over-represented: about 1.4% of the library has one in this group of screens.
MbtI inh – MbtI salicylate synthase inhibitors, primary screen, biochemical, fluorescence intensity; purified MbtI enzyme, fluorescence intensity read-out; inhibition, % (concentration not given with the values); AID 493033, 2011; actives 0.89% (n = 100,000); P9WFX0; in the data active = inhibition mostly above about 56%, no sharp cut-off; inactive = mostly below about 77%
AID504770 – growth inhibition of E. coli YBA685, primary screen, V. cholerae RctB inhibitors | E. coli YBA685 rctB-dependent plasmid, OD600 growth, 3 h; stronger effect = lower value | z-score (test concentration not listed) | actives 0.27% (n = 130,000); in the data active = z-score below about -2, passing the limit was not always enough
Polio RdRp inh – poliovirus RdRp elongation inhibitors, primary screen, biochemical, fluorescence polarization, total intensity; poliovirus polymerase elongation; stronger effect = lower value; % elongation, % (compound at 16.7 µg/mL); actives 0.66% (n = 150,000); AID 588519, 2011; in the data active = % elongation below about 90%
Target sequence (P03300 1749-2209 limits assumed): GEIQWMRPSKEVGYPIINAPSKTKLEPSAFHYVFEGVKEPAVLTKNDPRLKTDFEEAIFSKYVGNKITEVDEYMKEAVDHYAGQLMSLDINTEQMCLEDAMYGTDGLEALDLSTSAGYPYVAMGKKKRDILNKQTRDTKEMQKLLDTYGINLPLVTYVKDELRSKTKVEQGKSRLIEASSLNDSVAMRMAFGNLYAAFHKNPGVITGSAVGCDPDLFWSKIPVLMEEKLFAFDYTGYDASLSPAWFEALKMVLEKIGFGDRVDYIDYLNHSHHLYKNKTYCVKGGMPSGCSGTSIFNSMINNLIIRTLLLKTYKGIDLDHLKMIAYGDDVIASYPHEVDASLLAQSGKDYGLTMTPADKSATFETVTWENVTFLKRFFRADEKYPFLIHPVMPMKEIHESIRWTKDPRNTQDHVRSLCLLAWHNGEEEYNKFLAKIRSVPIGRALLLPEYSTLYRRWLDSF
MenB inh – M. tuberculosis MenB inhibitors, primary screen, biochemical, absorbance; MenB enzyme assay, absorbance read-out; inhibition, % (concentration not given with the values); actives 0.43% (n = 100,000); in the data active = inhibition above about 21%, passing the limit was not always enough
Starred values were filed as active, the others as inactive; x = no result shown.

SMILES	MbtI inh	AID504770	Polio RdRp inh	MenB inh
O=c1ccc2cc3c([nH]c4ccc(Br)cc43)oc-2c1O	97*	0.5	86	-119
O=C(NCCc1ccccc1)c1sc(=S)n2c1[nH]c(=O)c1ccccc12	67	0	95	-5
COCc1nnc(NC(=O)C2CCN(C(=O)c3ccco3)CC2)s1	92*	0.7	93	-2
Cc1ccc(Cl)cc1NC(=O)C1=NCCN1	0	0.05	73*	-49
Cc1ccc(S(=O)(=O)N=C2C=CC(=O)C=C2)cc1	96*	-0.5	103	9
NNC(=O)Cc1nn2c(C3CCCCC3)nnc2s1	70*	2.2	99	-20
CC1CCN(S(=O)(=O)c2ccc(C(=O)NCc3ccco3)cc2)CC1	x	-0.3	89*	-14
FC(F)(F)c1cc(C(F)(F)F)n2[nH]c(=S)nc2n1	96*	-0.3	98	-103
CC12CC(C)(C)C(C#N)(C(N)=C1C#N)C(=C(C#N)C#N)N2 (centres undefined)	5	0.7	83*	-15
Cc1nn(C)cc1S(=O)(=O)N1CCCc2ccccc21	-25	-0.6	103	-23
N=C1S/C(=C\c2ccc(-c3ccccc3F)o2)C(=O)N1c1ccc2c(c1)OCO2	-26	0.4	99	-11
COc1ccc(-c2cc3nccc(-c4cc(Cl)c(C)cc4O)n3n2)cc1	x	x	86*	x
Cc1ccc(Nc2cc(C(=O)NCc3ccco3)c3ccccc3n2)c(C)c1	8	0.4	100	-3
Cc1nn(CCC(N)=S)c2nc(-c3ccccc3)ccc12	175	-1.1	73*	-29
CCN(C(=O)Nc1ccccc1)C1CCCCC1	5	2.2	101	-2
CN(C)C(CNC(=S)NC1CC1)c1ccccc1 (centres undefined)	2	-0.9	106	-20
COc1ccc2cc(-c3nc4ccccc4[nH]3)c(=N)oc2c1	-25	-0.3	104	x
O=C1CCC(=O)N1c1ccc(Cl)cc1	18	-0.4	103	-4
N#C/C(=C(/O)CSc1ncnc2c1cnn2-c1ccccc1)c1nc2ccccc2[nH]1	0	0.95	107	-16
N#CC(C#N)=Cc1c(Cl)nc2sccn12	-8	-1.4	67*	-105
CCOC(=O)c1cc(C(=O)OCC)n(C)n1	x	-0.2	104	-5
CCCOC(=O)c1c(NC(=O)CSc2nc(-c3ccco3)cc(C(F)(F)F)n2)sc(C(=O)N(C)C)c1C	37	-0.1	99	-3
NC(=O)c1c(N)sc2c1CCCCC2	32	-1.3	78*	-36
Nc1ccc(S(=O)(=O)CCSS(=O)(=O)c2ccc(N)cc2)cc1	99*	-0.1	63*	7
Cc1cc(C)c2cccnc2c1O	-7	-2.4*	101	-11
SMILES	MbtI inh	AID504770	Polio RdRp inh	MenB inh
O=S(=O)(Nc1ccc(Cl)cc1)c1ccc2oc(=S)[nH]c2c1	90*	0.75	91	-48
O=C(O)c1cc(-c2ccc(F)cc2)on1	x	-0.8	98	47*
CC1CCc2nc(SC3CC(=O)C4OCC3O4)nc(C(F)(F)F)c2C1 (centres undefined)	x	1.1	102	-5
CN(C)c1cccc(C(=O)OCCN2C(=O)c3ccccc3C2=O)c1	69	-0.3	103	-11
CCCCS(=O)(=O)Nc1nccs1	-4	-0.6	99	-15
COc1cc(-c2ccc(/C=C3\SC(=N)N(c4nccs4)C3=O)o2)c(OC)cc1Cl	56*	-0.05	113	-29
CN(C)CCNC(=O)c1ccc(Br)s1	0	0.05	89*	-13
O=c1[nH]c(SCc2ccccc2)nc2c1CCCC2	x	x	111	x
CC(C)N=C(N)/N=C(\N)Nc1ccc(Cl)cc1	-16	x	99	0
COc1ccc(/C=c2\sc3ncnn3c2=O)cc1	-10	-0.3	89*	-27
OC1(C2(O)CCCCC2)CCCCC1	-3	-0.05	102	x
CC(C)(C)c1[nH]oc(=O)c1N=O	14	-7.3*	x	x
O=C1C=CC(=O)N1c1ccccc1Br	99*	-3.3*	104	x
CC1CC(C)CN(CCC(=O)Nc2ccccc2F)C1 (centres undefined)	12	0.2	100	-52
CC(C)n1c(O)c(N=NC(=S)NC2CCCCC2)c2ccccc21	-1	-2.9*	104	-71
Cc1nn(-c2ccccc2)cc1/C=N/n1c(-c2ccncc2)n[nH]c1=S	51*	-0.45	103	-18
O=C(O)CCN1C(=O)/C(=C/c2ccccn2)SC1=S	74*	0.4	99	-155
CC(=O)Oc1ccccc1C(=O)N1CC(C)CC(C)C1 (centres undefined)	x	-0.2	108	-48
Cc1ccc(-c2c(CN3CCN(c4cccc(C(F)(F)F)c4)CC3)csc2C)cc1	x	x	89*	x
Cc1ccc(NC(=O)CN(CCO)c2ccccc2)cc1	9	-0.2	102	x
O=C(OC1CCOC1=O)c1ccc2c(c1)C(=O)N(Cc1ccccc1)C2=O (centres undefined)	-17	-0.15	102	1
COC(=O)CSc1ncc(C#N)c(N)n1	34	1.5	102	17
CCC(=O)Nc1nnc2n1CCS2	x	x	107	x
CC1(C)OC(=O)C(C23CC4CC(CC(C4)C2)C3)C(=O)O1	6	-0.65	100	-23
Cn1ccnc1SCC(=O)c1ccccc1	4	0.25	97	-7
SMILES	MbtI inh	AID504770	Polio RdRp inh	MenB inh
Cn1nc(-c2ccc(-c3ccn(S(C)(=O)=O)n3)s2)cc1C(F)(F)F	x	-0.15	x	x
CC(C)(C)C(=O)COC(=O)Cn1nc(C(N)=O)c2ccccc2c1=O	0	-0.55	102	-6
O=C1CCCC(O)=C1N=Nc1ccc(C(=O)O)cc1	6	1.5	76*	-180
O=C(O)C(C(=O)OCc1ccccc1)c1ccccc1 (centres undefined)	-4	-0.65	104	-19
NC(=O)Cn1nnc2ccccc2c1=O	-1	-0.4	100	3
O=C(CCn1c(=O)oc2ccccc21)Sc1ccc(Cl)cc1Cl	70*	1	87*	2
COCc1[nH]c(=S)[nH]c(=O)c1Cc1c(F)cccc1Cl	26	1.6	105	-28
O=Nc1sc2ccc3ccccc3c2c1O	69*	0.1	95	-5
CCOC(=O)CSc1nnc(CNC(=O)Cc2ccccc2)n1-c1ccc(OC)cc1	12	0.15	101	0
CCn1c(=S)sc2nc(C)sc21	101*	-0.4	101	9
Clc1ccc(NCCC2=CCCCC2)nn1	6	0.25	100	34*
Cc1noc(C)c1CSc1ccccc1C(=O)NC(C)c1ccc2c(c1)OCCO2 (centres undefined)	89*	-0.2	100	-29

Screening results: PubChem BioAssay, ICCB-Longwood Screening Facility, Harvard Medical School
